The experiment can be described thus: NCI Yeast Anticancer Drug Screen. Data for the rad50EPP+ strain (AID 151).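 Note: 0% = growth of vehicle-treated control cultures.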 The note with it: S. cerevisiae rad50 mutant strain, stronger effect = higher value. On the procedure:
Growth inhibition of yeast strains with defined genetic alterations is measured as a screen for potential anti-cancer activity. Selected strains with alterations in DNA damage repair or cell cycle control were exposed to compounds and growth inhibition was measured relative to vehicle treated controls. The strain used in this assay is rad50EPP+

Among the data in PubChem BioAssay (NCI) are growth inhibition values, retold here.

The panel holds about 79,000 compounds, 15% with a hit somewhere; the sample as a whole holds those more often. Values without a mark were called inactive. Activity calls are given as the source filed them. Cut-off read from the data, not from the text of the source: active = growth inhibition above about 70%; inactive = the rest.

On to `COc1ccc(C(NCCNC(c2ccc(OC)c(OC)c2)c2cc3c(cc2O)OCO3)c2cc3c(cc2O)OCO3)cc1OC` (stereo not given), for which the growth inhibition is, setting by setting: (at 1.2 µM) -6%; (at 3.7 µM) -11%; (at 11.0 µM) 10%; (at 33.0 µM) 87% (active); (at 100.0 µM) 97% (active).
The like results for `COc1cc2ccnc(-c3c4ccccc4c(N)c4c(OC)c(OC)ccc34)c2cc1OC` were, in that order, 0%, 11%, 22%, 31% and 49%.
The matching figures for `Cc1cc(O)c(C(C)C)cc1C1(c2cc(C(C)C)c(O)cc2C)OC(=O)c2ccccc21`: 0%, -1%, 0%, 0% and 0%.
The matching figures for `Cc1ccc(NC(c2ccccc2)c2ccc3cccnc3c2O)cc1` (stereo not given): -3%, -1%, -4%, -3% and -2%.
`CCOC(=O)c1cc([N+](=O)[O-])c(Sc2ncnc3nc[nH]c23)c([N+](=O)[O-])c1`: the growth inhibition was -8% (at 1.2 µM); -8% (at 3.7 µM); -5% (at 11.0 µM); 6% (at 33.0 µM); 22% (at 100.0 µM).
For `O=C1/C(=C/c2ccccc2)CCCC1CN1CCCCC1` (stereo not given), the growth inhibition reads like this: (at 1.2 µM) -2%; (at 3.7 µM) -1%; (at 11.0 µM) 15%; (at 33.0 µM) 46%; (at 100.0 µM) 51%.
The like results for `CCOC(=O)C#Cc1ccc([N+](=O)[O-])cc1` were, in that order, 8%, 4%, 7%, 23% and 61%.
The matching figures for `Cc1cc(C(C)(C)C)c(OCCCN2CCOCC2)c(C(C)(C)C)c1`: 0%, 3%, 3%, 19% and 47%.
